Structures can show the parent of a compound that is named as a salt.
How the values were obtained:
Conditions in all cases: compound concentration in added solution (µM; 5 µl added to 20 µl cells): 10; 18 h
[1] = tested on: A431; test: LBPA endosome anti-LBPA integrated intensity (sum per cell), Z-score; higher = more LBPA staining
Method in brief: (§1)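 The data are Z-scores, normalised in AcuityXpress, of integrated LBPA or filipin intensity in each cell, either whole-cell or restricted to LBPA endosomes. HeLa MZ or A431 cells, 3,500 per well in 20 µl, were seeded onto 5 µl of 10 µM compound solution in duplicate 384-well plates and incubated 18 h. Fixed cells were stained and imaged, with intensities extracted by MetaXpress segmentation.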

[2] = tested on: HeLa MZ; test: as above
Method in brief: as §1

[3] = tested on: A431; test: whole-cell filipin (free cholesterol) integrated intensity, Z-score; higher = more cholesterol staining
Method in brief: as §1

[4] = tested on: HeLa MZ; test: as above
Method in brief: as §1

[5] = tested on: A431; test: filipin (cholesterol) integrated intensity within LBPA endosomes, Z-score; higher = more cholesterol in LBPA endosomes
Method in brief: as §1

[6] = tested on: HeLa MZ; test: as above
Method in brief: as §1

Row | SMILES | LBPA endosome anti-LBPA integrated intensity (z-score) [1] | LBPA endosome anti-LBPA integrated intensity (z-score) [2] | whole-cell filipin (z-score) [3] | whole-cell filipin (z-score) [4] | filipin (z-score) [5] | filipin (z-score) [6]
1 | C[C@@H]1C[C@H]2[C@@H]3C[C@H](F)C4=CC(=O)C=C[C@]4(C)[C@@]3(F)[C@@H](O)C[C@]2(C)[C@@]1(O)C(=O)CO [Flumethasone] | -0.341 | -0.862 | -0.0225 | 0.117 | -0.194 | -0.317
2 | COc1ccc2[nH]c([S+]([O-])Cc3ncc(C)c(OC)c3C)nc2n1 (stereo not drawn) [Tenatoprazole] | -0.331 | 0.434 | -0.478 | 0.112 | -0.438 | -0.258
3 | CS(=O)(=O)OCCCCOS(C)(=O)=O [Busulfan] | -0.537 | -0.499 | -0.466 | 0.544 | -0.535 | -0.476
4 | Cc1nccn1CC1CCc2c(c3ccccc3n2C)C1=O (stereo not drawn) [Ondansetron Hydrochloride] | 0.526 | 1.23 | -0.22 | 0.362 | -0.149 | 0.186
5 | Nc1nnc(-c2cccc(Cl)c2Cl)c(N)n1 [Lamotrigine] | -0.222 | 1.64 | 0.954 | 3.15 | -0.396 | -0.375
6 | N=C(N)NC(=O)Cc1c(Cl)cccc1Cl [Guanfacine hydrochloride] | -0.503 | 0.0887 | -0.556 | 0.368 | -0.462 | 0.00861
7 | C[N+]1(CCCCC[N+]2(C)CCCC2)CCCC1 [Pentolinium bitartrate] | -0.453 | -0.278 | -0.653 | -0.161 | -0.437 | -0.405
8 | C#C[C@]1(O)CC[C@H]2[C@@H]3CCc4cc(OC)ccc4[C@H]3CC[C@@]21C [Ethynylestradiol 3-methyl ether] | -0.376 | 0.717 | -0.391 | 0.0701 | -0.42 | -0.16
9 | CCC[C@H](N[C@@H](C)C(=O)N1[C@H](C(=O)O)C[C@@H]2CCCC[C@@H]21)C(=O)OCC [Perindopril] | -0.273 | -0.885 | 0.0463 | -0.4 | -0.305 | -0.603
10 | O=C(O)COC(=O)Cc1ccccc1Nc1c(Cl)cccc1Cl [Aceclofenac] | -0.449 | -0.174 | -0.423 | -0.27 | -0.383 | -0.402
11 | Cc1ccsc1/C=C/C1=NCCCN1C [Morantel tartrate] | -0.53 | -0.0789 | -1.09 | -0.906 | -0.593 | -0.756
12 | CC(CN1c2ccccc2Sc2ccccc21)N(C)C (stereo not drawn) [Promethazine hydrochloride] | 2.24 | 1.7 | 2.37 | 0.806 | 2.23 | 1.73
13 | CN(C)CCOC1=Cc2ccccc2Sc2ccc(Cl)cc21 [Zotepine] | 3.49 | 1.41 | 1.18 | -0.352 | 3.08 | 1.71
14 | Cc1c(Cl)cccc1Nc1ncccc1C(=O)O [Clonixin Lysinate] | -0.476 | -1.1 | -0.0028 | -0.353 | -0.486 | -0.62
15 | c1ccc2c(CC3=NCCN3)cccc2c1 [Naphazoline hydrochloride] | -0.505 | 0.993 | -0.75 | 0.085 | -0.523 | 0.0798
16 | N[C@@H]1CONC1=O [D-cycloserine] | -0.278 | -0.4 | -0.132 | -0.322 | -0.405 | -0.523
17 | C=CCc1ccccc1OCC(O)CNC(C)C (stereo not drawn) [Alprenolol hydrochloride] | -0.146 | -0.138 | 0.0188 | 0.141 | -0.22 | -0.133
18 | CC[C@H]1OC(=O)[C@H](C)[C@@H](O[C@H]2C[C@@](C)(OC)[C@@H](O)[C@H](C)O2)[C@H](C)[C@@H](O[C@@H]2O[C@H](C)C[C@H](N(C)C)[C@H]2O)[C@](C)(O)C[C@@H](C)/C(=N\OCOCCOC)[C@H](C)[C@@H](O)[C@]1(C)O [Roxithromycin] | -0.396 | 0.565 | 0.114 | 0.214 | -0.261 | 0.0396
19 | O=C(CCCN1CC=C(n2c(=O)[nH]c3ccccc32)CC1)c1ccc(F)cc1 [Droperidol] | 0.278 | 1.75 | 0.378 | 0.978 | 0.193 | 0.762

Row | SMILES | LBPA endosome anti-LBPA integrated intensity (z-score) [1] | LBPA endosome anti-LBPA integrated intensity (z-score) [2] | whole-cell filipin (z-score) [3] | whole-cell filipin (z-score) [4] | filipin (z-score) [5] | filipin (z-score) [6]
20 | CN(C)CCN(Cc1ccccc1)c1ccccn1 [Tripelennamine hydrochloride] | -0.213 | 1.28 | 0.0432 | 0.362 | -0.29 | 0.335
21 | Cc1cccc(C)c1NC(=O)C1CCCCN1C (stereo not drawn) [Mepivacaine hydrochloride] | -0.256 | 0.0426 | 0.297 | 0.327 | -0.328 | -0.202
22 | Cc1[nH]c(=O)c(C#N)cc1-c1ccncc1 [Milrinone] | -0.393 | 0.29 | -0.171 | -0.0695 | -0.351 | -0.372
23 | O=C(O)[C@H]1/C(=C/CO)O[C@@H]2CC(=O)N21 [Potassium clavulanate] | -0.48 | -0.536 | 0.227 | -0.0014 | -0.358 | -0.433
24 | C=CC1=C(C(=O)O)N2C(=O)[C@@H](NC(=O)/C(=N\OCC(=O)O)c3csc(N)n3)[C@H]2SC1 [Cefixime] | -0.497 | -0.00426 | -0.828 | -0.585 | -0.573 | -0.64
25 | CCN(CC)C(C)CN1c2ccccc2Sc2ccccc21 (stereo not drawn) [Ethopropazine hydrochloride] | 3.1 | 5.78 | 2.83 | 2.95 | 2.11 | 1.8
26 | CC(=O)O[C@]1(C(C)=O)CC[C@H]2[C@@H]3C=C(Cl)C4=CC(=O)CC[C@]4(C)[C@H]3CC[C@@]21C [Chlormadinone acetate] | 0.021 | 2.23 | 0.739 | 1.32 | 0.102 | 0.534
27 | CN(C)c1ccc(O)c2c1C[C@H]1C[C@H]3[C@H](N(C)C)C(O)=C(C(N)=O)C(=O)[C@@]3(O)C(O)=C1C2=O [Minocycline hydrochloride] | -0.618 | -1.91 | -1.01 | -1.52 | -0.639 | -0.888
28 | CC=CC(=O)N(CC)c1ccccc1C [Crotamiton] | -0.66 | -1.3 | -0.358 | -0.316 | -0.501 | -0.424
29 | CN1CC2c3ccccc3Oc3ccc(Cl)cc3C2C1 (stereo not drawn) [Asenapine maleate] | 2.13 | 2 | 0.865 | -0.413 | 1.3 | 0.927
30 | C[C@@H]1[C@H](O)[C@@H](C)/C=C/C=C/C=C/C=C/C=C/C=C/C=C/[C@H](O[C@@H]2O[C@H](C)[C@@H](O)[C@H](N)[C@@H]2O)C[C@@H]2O[C@](O)(C[C@@H](O)C[C@@H](O)[C@H](O)CC[C@@H](O)C[C@@H](O)CC(=O)O[C@H]1C)C[C@H](O)[C@H]2C(=O)O [Amphotericin B] | 0.731 | -0.696 | -0.156 | 0.222 | 0.0841 | -0.26
31 | Cc1ncc(CO)c(CO)c1O [Pyridoxine hydrochloride] | -0.469 | -0.56 | -0.385 | -0.528 | -0.475 | -0.596
32 | CN(C)[C@@H]1C(O)=C(C(N)=O)C(=O)[C@@]2(O)C(O)=C3C(=O)c4c(O)ccc(Cl)c4[C@@H](O)[C@H]3C[C@@H]12 [Demeclocycline hydrochloride] | -0.567 | -1.25 | -0.566 | -1.1 | -0.465 | -0.672
33 | CC(C)NCC(O)c1ccc2ccccc2c1 (stereo not drawn) [Pronethalol hydrochloride] | 0.244 | -0.115 | 0.379 | 0.0476 | -0.072 | -0.11
34 | CN(C)CCCSC(=N)N [Dimaprit dihydrochloride] | -0.577 | -1.27 | -0.259 | -0.607 | -0.452 | -0.519
35 | CN(C)CCC(c1ccc(Cl)cc1)c1ccccn1 (stereo not drawn) [Chlorpheniramine maleate] | -0.653 | 0.363 | -0.45 | -0.192 | -0.443 | 0.105
36 | Cc1cccc(CN2CCN(C(c3ccccc3)c3ccc(Cl)cc3)CC2)c1 (stereo not drawn) [Meclozine dihydrochloride] | -0.277 | -0.335 | -0.336 | -0.815 | -0.233 | -0.413
37 | CC(C)(C)C(=O)OCOC(=O)[C@@H]1N2C(=O)[C@@H](/N=C/N3CCCCCC3)[C@H]2SC1(C)C [Pivmecillinam hydrochloride] | -0.535 | -0.482 | -0.185 | -0.0756 | -0.424 | -0.445
38 | Cn1ccnc1S [Methimazole] | -0.549 | -0.811 | -0.397 | -0.237 | -0.496 | -0.58

From the supplement of paper PMC6607015
